Source: PubChem BioAssay
Integrin act MD – activators of alpha7 integrin expression for muscular dystrophy; alpha7betagal myoblasts, beta-gal FDG fluorescence, 48 h; Potency, µM (top dose mostly 38.3 µM), hits mostly activators; AID 624291; 350,000 compounds, 0.064% hits; further: nearly all actives have a fitted effect of over 60% in size
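Alpha7betagal+/- myoblasts (passage 13) were plated 16-24 hr, then exposed to compounds (1:260 dilution of DMSO stock) for 48 hours at 37C. After MPER lysis, β-galactosidase reporter activity was read as FDG fluorescence (ex 480/em 540) after 30 minutes.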
IL2 activator – IL-2 activation; IL-2 activation reporter assay, cell-based qHTS; stimulated with anti-CD3/CD4/CD28 beads; in transgenic mouse T cells; activation, % (series mostly up to about 46 µM); 360,000 compounds, 0.065% hits; in the data active means activation above about 50%; inconclusive means mostly about 30% to 49%
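Quantitative HTS in unstimulated transgenic mouse T cells, with memory T cells as non-tolerant control and PMA/ionomycin as tolerance-bypass control. Compound pretreatment lasted 60 minutes before 18 h bead stimulation; EGFP/DsRed fluorescence read.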
Apoferritin bind – candidate novel general anesthetic via apoferritin binding; apoferritin/1-aminoanthracene competitive binding, fluorescence; Potency, µM (doses to about 77.5 µM), hits mostly inhibitors; 350,000 compounds, 0.074% hits; further: nearly all actives have a fitted effect of over 20% in size
Target sequence (P02791 2-175 limits assumed): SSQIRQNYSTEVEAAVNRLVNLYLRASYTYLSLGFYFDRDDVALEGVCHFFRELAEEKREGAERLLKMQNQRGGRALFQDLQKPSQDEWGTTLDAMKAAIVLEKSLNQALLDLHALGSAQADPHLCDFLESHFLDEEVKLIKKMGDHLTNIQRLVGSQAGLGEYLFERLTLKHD
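In PBS, apoferritin at 10 uM is loaded with 1-AMA from a 50% saturated solution. After 10 min of compound exposure at ambient temperature, reduced 535 nm fluorescence indicates probe displacement.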
BRCA1 expr act – activators of BRCA1 expression; Potency, µM (highest dose often 46.1 µM), hits mostly activators; 380,000 compounds, 1.1% hits; MCF7-BRCA1-FFLuc reporter, luminescence, 48 h; response scale: scaled: vehicle 0%, 10 µM genistein 100%; further: nearly all actives have a fitted effect of over 80% in size
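Compounds are tested at multiple concentrations on MCF7 BRCA1-luciferase reporter cells seeded at 2000 per well; after 48 h, a single luminescence end-point is taken and curves fitted to the normalized data.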
PKM2 activator – PKM2 (human) enzyme activation. purified PKM2, Kinase-Glo ATP luminescence, activation; response scale: 0% is enzyme alone, no compound. P14618. 260,000 compounds, 0.34% hits. AID 1631. Potency, µM (doses to about 57.5 µM), most hits filed as activators; further: nearly all actives have a fitted effect of over 55% in size
Target sequence (P14618 whole entry, looked up): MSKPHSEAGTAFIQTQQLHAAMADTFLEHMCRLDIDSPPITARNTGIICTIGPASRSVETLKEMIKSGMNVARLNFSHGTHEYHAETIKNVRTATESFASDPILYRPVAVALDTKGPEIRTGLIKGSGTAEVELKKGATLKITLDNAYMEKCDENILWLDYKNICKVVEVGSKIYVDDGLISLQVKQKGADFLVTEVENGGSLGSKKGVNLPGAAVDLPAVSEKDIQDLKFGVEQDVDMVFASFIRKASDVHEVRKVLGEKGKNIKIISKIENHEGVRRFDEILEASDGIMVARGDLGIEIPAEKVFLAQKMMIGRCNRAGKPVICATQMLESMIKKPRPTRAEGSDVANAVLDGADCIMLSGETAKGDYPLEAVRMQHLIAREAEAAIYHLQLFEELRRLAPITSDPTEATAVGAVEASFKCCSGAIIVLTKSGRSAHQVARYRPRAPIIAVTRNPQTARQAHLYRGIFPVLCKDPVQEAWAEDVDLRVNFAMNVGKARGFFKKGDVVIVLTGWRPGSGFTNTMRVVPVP
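hPK-M2, >95% pure; 0.1 mM ADP / 0.5 mM PEP final; imidazole pH7.2 buffer w/ 7 mM MgCl2, 50 mM KCl; 1 h RT; Kinase-Glo lum. Intermediate enzyme activity for dual inhibitor/activator qHTS.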
Hits are given with their value; - = inactive; ? = inconclusive; . = not tested or not shown. The list is not random: actives were taken first. Their share in the collection is about 1.3%. Unless noted, the call rests on the fitted dose curve; in most records, active means well fitted curve in the direction sought with a large enough effect; inconclusive means small, poorly fitted or top-dose-only effect, or another doubt; inactive means no such curve, though single readings can be large; an effect the other way counts as inactive or inconclusive.

SMILES	Integrin act MD	IL2 activator	Apoferritin bind	BRCA1 expr act	PKM2 activator
Cc1ccc(OCc2ccc([N+](=O)[O-])cc2)c([N+](=O)[O-])n1	-	-	-	5µM	-
CC(=O)c1ccc(NC(=O)CSc2nccn2C)cc1	?	-	-	11.2µM	-
COc1ccc(CCn2c3c(c(=O)[nH]c2=S)CN(Cc2ccccc2)CN3)cc1OC	.	.	.	-	.
C=CCSc1nnc(NC(=O)C2CSC3(C)CCC(=O)N23)s1 (stereo not given)	-	-	.	-	.
Cc1cccc(-c2nnc(SCC(=O)N3CCCCC3)o2)c1	.	.	-	.	.
SCc1nc2ccccc2[nH]1	.	.	.	-	.
CCOC(=O)c1c(-c2cccs2)csc1NC(=O)COC(=O)c1c(C)noc1C	-	-	-	-	14µM
CN(C)CCCNc1cc(C(C)(C)C)nc2c(-c3ccccc3)cnn12	-	-	-	5.62µM	-
CNC(=O)c1c(NC(=O)C2=COCCO2)sc2c1CCC(C)C2 (stereo not given)	-	-	-	-	-
Cc1snc2sc(C(=O)c3ccc(F)cc3)c(N)c12	-	-	-	10µM	-
COc1ccc2nc(NC(=O)CSc3nnc(-c4ccoc4C)n3C)sc2c1	-	-	?	5.6µM	-
COc1ccccc1C=C1CCc2ccccc2C1=O	.	-	.	-	.
S=c1[nH]cnc2scc(-c3ccccc3)c12	-	-	-	-	-
O=C(CSc1ncccn1)NCc1ccc(Cl)cc1	-	-	-	?	-
Nc1ccc2nc(-c3ccccn3)[nH]c2c1	-	-	-	11µM	-
Cc1ccc(C(=O)Nc2ccc(C(=O)/C=C/c3cccs3)cc2)cc1	-	-	?	-	-
Cc1cc(O)cc2c1O[C@](C)(CCC(=O)O)CC2	.	.	.	-	.
CNCCCOc1ccc2c(c1)CCC2	-	-	-	11.2µM	-
CCCc1nnc(NC(=O)Nc2ccccc2OC)s1	-	-	?	22.4µM	-
CN(C(=O)c1ccc2c(Cl)c3c(nc2c1)CCC3)c1ccccc1	-	-	?	6.31µM	-
COc1ccc(C(=O)NCCn2ccc3ccccc32)cc1	-	-	-	?	-
Cc1ccc(C2OCC3(CO2)COC(c2ccc(C)cc2)OC3)cc1 (stereo not given)	-	-	-	-	-
COc1ccccc1OCCNC(=O)c1ccc2c(c1)CCC2	-	-	-	11.2µM	-
Fc1ccccc1NC(=S)NCCc1cccc(Cl)c1	-	-	-	7.94µM	-
C/C(=N/Nc1ccccc1C(=O)O)c1cccs1	-	-	-	10µM	-
SMILES	Integrin act MD	IL2 activator	Apoferritin bind	BRCA1 expr act	PKM2 activator
COc1ccccc1CNC(=O)C1CCCN(c2nn3cc(-c4ccc(F)cc4)nc3s2)C1 (stereo not given)	.	.	-	.	.
CCn1c(COc2ccccc2)nc2ccccc21	-	-	-	-	-
Cn1ccsc1=NC(=O)c1ccc(S(=O)(=O)C(F)F)cc1	-	-	-	13µM	.
COC(=O)c1ccc(Cn2c(=O)cc(C)c3c(C)nn(C)c32)cc1	.	.	-	.	.
O=C(Cc1cccs1)NCc1ccccc1Br	-	-	-	2.24µM	.
O=C(c1cc(-c2ccc(Cl)c(Cl)c2)on1)N1CCCCC1	-	-	-	4µM	-
CCOc1cc(-c2ccc(OC(=O)c3ccccc3F)cc2)cc(=O)c2c(C)oc(C)c12	.	.	-	.	.
COc1ccccc1NC(=O)Nc1nc2ccc(S(N)(=O)=O)cc2s1	-	-	-	3.98µM	.
O=S(=O)(Nc1cccc2cccnc12)c1ccccc1O	.	.	-	.	.
CN1CCN(C(=O)c2ccc(COc3ccc(C(C)(C)C)cc3)o2)CC1	-	-	?	3.5µM	-
N#Cc1cnc2nc(SCc3ccccc3)nn2c1	-	-	-	3.5µM	.
CC(=O)c1ccc(NC(=O)CSc2nccn2CCc2ccccc2)cc1	-	-	?	12.6µM	-
C=CCN1C(=O)/C(=C2/Sc3ccc(OC)cc3N2CC)SC1=S	-	189.2	-	-	-
COc1ccc(-n2nc3c(N4CCC(C(=O)NCc5cccc(F)c5)CC4)nnc(C)c3c2C)cc1	.	.	-	.	.
O=C(O)c1cc(NN=C2CCN(Cc3ccccc3)CC2)ccc1Cl	-	-	-	3.2µM	-
O=C(CSCc1ccccc1)N1CCN(c2ccccc2)CC1	-	-	-	11.2µM	-
COc1ccc(CCNC(=O)c2ccc(SC)cc2OC)cc1	-	-	-	-	-
CCn1cc(/C=C/c2cc[n+](C)cc2)c2ccccc21	-	113	-	-	.
COc1cc2nc(N3CCCN(C)CC3)nc(NC3CCN(C)C3)c2cc1OC (stereo not given)	.	.	.	-	.
Cc1cc(C)cc(N=Cc2c(O)c3ccccc3oc2=O)c1	-	-	-	-	-
O=[N+]([O-])c1ccc(O/N=[N+](\[O-])N2CCCCC2)c([N+](=O)[O-])c1	.	.	.	-	.
CCn1c(C)nc2cc(C(=O)NNC(=S)Nc3ccc(Cl)cc3)ccc21	-	-	-	-	-
COc1cccc(-c2ccc(SCc3ccccn3)nn2)c1	-	-	-	5.01µM	-
O=S(=O)(NCCO)c1ccc2c(c1)Cc1cc(S(=O)(=O)NCCO)ccc1-2	-	-	-	-	.
Cc1ccc(Cl)cc1NC(=O)Nc1nnc(N(C)Cc2ccccc2)s1	.	.	-	.	.
SMILES	Integrin act MD	IL2 activator	Apoferritin bind	BRCA1 expr act	PKM2 activator
COc1cc(C#Cc2c(C=O)n(C)c3ccccc23)cc(OC)c1	-	50.9	.	-	.
CCC/C(=N\NC(=O)CNC(=O)c1ccc(Cl)cc1)c1ccccc1	?	-	16µM	-	-
Cc1ccc2cc(CN(CC3CCCO3)S(=O)(=O)c3cccc4nsnc34)c(=O)[nH]c2c1 (stereo not given)	-	-	-	-	-
COc1ccccc1-c1noc(-c2ccccc2)n1	-	-	-	?	-
CCN(CCN(C)Cl)/[N+]([O-])=N/Oc1ccc([N+](=O)[O-])cc1[N+](=O)[O-]	.	.	.	-	.
COc1cc(C(F)(F)F)ccc1C(=O)NCCc1ccco1	-	-	-	6.31µM	.
Clc1ccccc1-c1nc2ccccc2[nH]1	-	-	-	?	-
CC(C(=O)O)c1ccc(C(=O)c2ccccc2)s1 (stereo not given)	.	-	.	14µM	.
CCOc1ccc(C(=O)Cc2cc(OC)c(OC)cc2[N+](=O)[O-])cc1	-	-	-	-	-
CC(=O)c1ccc(NC(=S)NCCc2ccc(S(N)(=O)=O)cc2)cc1	-	-	-	-	-
O=C(CSc1nnc(-c2cccc(Br)c2)o1)N1CCNC1=O	-	-	.	10µM	.
O=C(Cc1cccs1)N/N=C/C(Cl)=C/c1ccccc1	-	-	-	5.62µM	-
COc1ccc(C2c3cc(OC)c(OC)cc3CC(=O)N2c2ccc(C)cc2)cc1 (stereo not given)	.	.	-	.	.
Cc1cc(Cl)ccc1NC(=O)CCS(=O)(=O)c1ccc2c(c1)CC(C)N2C(=O)C1CC1 (stereo not given)	.	.	-	.	.
